A selection: hits, their analogues and other compounds. The true share with any hit is near 2.4%.
D2 PAM-1 = HTS Assay for Positive Allosteric Modulators of the Human D2 Dopamine Receptor: Primary Screen for Potentiators; D(2) dopamine receptor (Homo sapiens), P14416; HEK293 T-REx D2, calcium flux, EC20 dopamine potentiation; potentiation, % at 10 µM; hit rate 0.34% among 340,000; AID 485347, 2010;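 active = potentiation over 3 SD above the plate norm, cut at about 30% in these data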
Target sequence (P14416 whole entry, looked up): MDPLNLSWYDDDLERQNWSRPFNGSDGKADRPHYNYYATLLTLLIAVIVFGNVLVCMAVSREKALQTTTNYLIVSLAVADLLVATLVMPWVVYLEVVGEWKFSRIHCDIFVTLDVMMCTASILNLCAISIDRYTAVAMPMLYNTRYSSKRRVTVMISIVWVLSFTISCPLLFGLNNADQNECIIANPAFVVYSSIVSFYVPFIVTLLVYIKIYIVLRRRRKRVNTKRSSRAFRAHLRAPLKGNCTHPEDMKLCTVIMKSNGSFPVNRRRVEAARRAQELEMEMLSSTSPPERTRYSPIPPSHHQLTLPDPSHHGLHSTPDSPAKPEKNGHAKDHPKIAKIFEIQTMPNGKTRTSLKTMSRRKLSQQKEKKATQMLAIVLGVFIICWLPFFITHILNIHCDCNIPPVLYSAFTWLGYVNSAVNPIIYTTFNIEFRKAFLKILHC
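Using a no-wash calcium dye in inducible, force-coupled HEK293 Trex cells expressing D2, we tracked fluorescence each second for 180 s after compound, then for 180 s after EC20 dopamine to detect augmented signalling.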
D2 PAM-2 = Beta-Arrestin HTS for Positive Allosteric Modulators of the Human D2 Dopamine Receptor: Potentiators; DiscoveRx D2 beta-arrestin cells, luminescence, 90 min; 100% = 57 uM dopamine signal; potentiation, % (concentration not given with the values); hit rate 0.23% among 360,000; AID 624464, 2012; in the data active = potentiation above about 50%
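D2 cells co-treated with compound plus 50 nM dopamine (EC20) for 90 min at 37 deg C to detect potentiation. Beta-arrestin recruitment was read as enzyme-fragment luminescence after 1 h at ambient temperature. Full response was set by 57 uM dopamine.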
D2 ag-1 = Beta-Arrestin HTS for Positive Allosteric Modulators of the Human D2 Dopamine Receptor: Agonists; D(2) dopamine receptor (Homo sapiens), P14416; DiscoveRx PathHunter D2 beta-arrestin, luminescence, 90 min; 100% = 57 uM dopamine signal; activation, % (no concentration beside the values); hit rate 0.084% among 360,000; AID 624465, 2012; in the data active = activation above about 40%
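DiscoveRx PathHunter D2 beta-arrestin cells (2,100/well) attached overnight, then compound-stimulated 90 min at 37 C in HBSS/10 mM HEPES/0.1% Tween-20 buffer; beta-galactosidase complementation read by luminescence after 1 h at ambient temperature. Dopamine 57 uM final (EC100) as control.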
D2 ag-2 = HTS Assay for Allosteric Agonists of the Human D2 Dopamine Receptor: Primary Screen for Agonists; HEK293 T-REx D2 cells, calcium flux agonist mode; activation, % at 2 µM; hit rate 0.53% among 340,000;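 active = activation over 3 SD above normal in the single-dose calcium agonist read, cut at about 30% in these data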
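HEK293 Trex D2 cells, tetracycline-induced, o/n 30 C 5% CO2; no-wash Ca dye, RT 30–90 min; 10-cycle baseline, 23 nl cpd added, kinetic Ca read 180 s; agonist hits = positive Ca response.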
D2 antagonist = HTS Assay for Allosteric Antagonists of the Human D2 Dopamine Receptor: Primary Screen for Antagonists; D(2) dopamine receptor (Homo sapiens), P14416; HEK293 TREx D2 cells, calcium flux, dopamine EC80; inhibition, % at 10 µM; hit rate 2% among 340,000; AID 485344, 2010; in the data active = inhibition above about 30%; inactive = below that, where a call was filed
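Read-out: kinetic calcium fluorescence (1 cycle/s) in inducible HEK293 T-REx D2 cells after an EC80 dopamine addition that followed 180 s compound preincubation. Loss of the dopamine response indicates antagonism.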
Each line names hits and unclear results; the compound was inactive in the other large screens.

CC(C)CC(=O)Nc1ccc(C(=O)OCc2cc(=O)n3nc(C(C)C)sc3n2)cc1	none (no result: D2 PAM-2, D2 ag-1, D2 antagonist)
Cc1cc(C)cc(NC(=O)CN(C)S(=O)(=O)c2ccc3c(c2)CCC(=O)N3)c1	none (no result: D2 PAM-2, D2 ag-1, D2 antagonist)
CCn1c(=O)n(-c2ccc(F)c(Cl)c2)c(=O)c2c3c(sc21)CN(C(C)=O)CC3	none (no result: D2 PAM-2, D2 ag-1, D2 antagonist)
CC1(C(=O)O)CCC(C(=O)Nc2ccc(OC(F)(F)Cl)cc2)C1(C)C (configuration not stated)	D2 antagonist 43
COc1ccc(CN2CCC(=O)N([C@H](CO)c3ccccc3)CC2)cc1	D2 antagonist 52
COc1cc(-c2noc(-c3ccc(N4CCN(C)CC4)c([N+](=O)[O-])c3)n2)cc(OC)c1OC	none (no result: D2 PAM-2, D2 ag-1, D2 antagonist)
CN(C)c1ccc(Nc2ncnc3sc4c(c23)CCCC4)cc1	none (no result: D2 PAM-2, D2 ag-1, D2 antagonist)
S=c1[nH]nc(COc2ccccc2)n1/N=C/c1ccccc1Br	D2 antagonist 38.1
CC(=O)c1ccc(NC(=O)CN2CCN(CC(=O)Nc3ccc(C(C)=O)cc3)CC2)cc1	none
COC(=O)c1ccccc1NC(=O)N1CCN(C/C=C/c2ccccc2)CC1	D2 antagonist 35.2
Cc1ccc(C(=O)O/N=C(\N)c2ccc(Br)cc2)cc1C	D2 PAM-2 inconclusive
O=C(Nc1nc2c(F)cccc2s1)c1ccc([N+](=O)[O-])o1	D2 antagonist 33
CC1CN(C(=O)CCC(=O)NCc2ccc(F)cc2)c2ccccc2S1 (configuration not stated)	none
Cc1ccc(S(=O)(=O)Nc2cccc(C(=O)NCCN3CCOCC3)c2)cc1F	none
Cc1ccc(NC(=O)C(=O)NCC(c2cccnc2)N2CCc3ccccc32)cc1Cl (configuration not stated)	none (no result: D2 PAM-2, D2 ag-1, D2 antagonist)
COc1cc(/C=C2\SC(=O)N(Cc3ccc(F)cc3)C2=O)cc([N+](=O)[O-])c1O	D2 antagonist 31.5
CCOC(=O)C1(Cc2ccccc2)CCN(Cc2cnn(-c3ccccc3)c2)CC1	D2 antagonist 33.3
CCOC(=O)c1[nH]c(C)c(C(=O)N2CCOCC2)c1C	none
CCOc1ccc(N=C2NC(=O)S/C2=C\c2ccc(Cl)cc2)cc1	none
C=CCn1c(C)cc(C(=O)COC(=O)/C=C/c2cccc(OC)c2)c1C	D2 antagonist 42
CN(C)CCNC(=O)c1coc(=O)c(Br)c1	none
Cc1cc(Cl)ccc1NC(=O)Cn1nc(C)c2c(C)n(-c3ccccc3)nc2c1=O	none (no result: D2 PAM-2, D2 ag-1, D2 antagonist)
COc1cc(/C=C2\CC/C(=C\c3cc(OC)c(O)c(OC)c3)C2=O)cc(OC)c1O	none
COc1ccc(O)c(CN2CCCC(N3CCN(c4ccccc4OC)CC3)C2)c1 (configuration not stated)	none
O=C(Nc1ccccc1N1CCOCC1)c1cccc(NS(=O)(=O)c2ccc(F)c(F)c2)c1	D2 antagonist 48
Cc1cc(C)c(OCCOCCn2c(-c3ccc(Cl)cc3)nc3ccccc3c2=O)c(C)c1	none (no result: D2 PAM-2, D2 ag-1, D2 antagonist)
O=c1nc(Nc2cccc(Cl)c2)oc2cc(Cl)oc(=O)c12	D2 antagonist 32
COC(=O)c1ccsc1NC(=O)CS(=O)(=O)c1ccccc1	D2 antagonist 31
O=S(=O)(c1ccccc1)c1nc(-c2ccccc2F)oc1N1CCOCC1	none (no result: D2 PAM-2, D2 ag-1, D2 antagonist)
C=CCn1c(SCn2nnc3ccccc3c2=O)nnc1-c1ccc(Br)cc1	D2 PAM-1 36
COC(=O)CN1C(C(=O)c2ccccc2)=C(OC(=O)c2ccc(C)cc2)c2ccccc2S1(=O)=O	none (no result: D2 PAM-2, D2 ag-1, D2 antagonist)
CCOc1cccc(NC(=O)C2CC(=O)N(C)C(=Nc3cccc(OC)c3)S2)c1 (configuration not stated)	none (no result: D2 PAM-2, D2 ag-1, D2 antagonist)
Cc1ccc(-n2nnnc2SCC(=O)NCCc2ccccc2)cc1C	none (no result: D2 PAM-2, D2 ag-1, D2 antagonist)
CC(C)c1ccccc1NC(=S)NC1CCN(Cc2ccccc2)CC1	D2 antagonist 96
COc1ccc(N2CCN(Cc3cc(=O)c(OCC(=O)Nc4ccccc4)co3)CC2)cc1	none
CNC[C@H](O)c1ccc(O)c(O)c1	D2 PAM-2 79.3, D2 ag-1 62.8
Cc1ccc(NC(=O)N2CCc3c([nH]c4ccccc34)C2c2ccccc2F)c(Cl)c1 (configuration not stated)	none (no result: D2 PAM-2, D2 ag-1, D2 antagonist)
Cc1cc(C)cc(NC(=O)Cn2c(=O)n(-c3cc(C)cc(C)c3)c(=O)c3oc4ccccc4c32)c1	none (no result: D2 PAM-2, D2 ag-1, D2 antagonist)
NS(=O)(=O)c1ccc(NC(=O)Cc2cccs2)cc1	D2 antagonist 38.6
CC(C)CN(CC(C)C)S(=O)(=O)c1ccc(C(=O)Nc2sc3c(c2C(N)=O)CCN(C(C)C)C3)cc1	none (no result: D2 PAM-2, D2 ag-1, D2 antagonist)
CSc1ccccc1C(=O)NCC1CCCO1 (configuration not stated)	none
CCOC(=O)c1c(NC(=O)c2ccc(S(=O)(=O)N(CCOC)CCOC)cc2)sc2c1CC(C)(C)NC2(C)C	none (no result: D2 PAM-2, D2 ag-1, D2 antagonist)
Clc1cccc(-c2cc3nc4c(c(N5CCN(c6cnccn6)CC5)n3n2)CCCC4)c1	D2 antagonist 41.2
Cc1ccccc1-c1nc(C#N)c(N2CCC(C)CC2)o1	D2 antagonist 31
CC(C)NS(=O)(=O)c1ccc(OCC(=O)N2CCc3ccccc3C2)cc1	D2 antagonist 30.4
Cc1cccc(Cn2c(SCc3ccc(C(=O)NCc4ccccc4F)cc3)nc3ccncc32)c1	none (no result: D2 PAM-2, D2 ag-1, D2 antagonist)
O=C(NNC(=O)c1ccc(NC(=O)c2ccccc2)cc1)c1ccc(F)cc1	none
c1ccc(-c2ccccc2OCCCCN2CCCCC2)cc1	D2 antagonist 75
Cc1nn(Cc2ccccc2)c(C)c1NC(=O)c1noc2c1CCc1ccccc1-2	D2 PAM-1 31
Cc1ccc(-n2ncc3c2CC(C)(C)CC3NC(=O)CN2CCCC2=O)cc1 (configuration not stated)	none
O=C(OCC1CCCO1)c1ccc2c(c1)N(Cc1c(F)cccc1Cl)C(=O)c1ccccc1S2(=O)=O (configuration not stated)	none (no result: D2 PAM-2, D2 ag-1, D2 antagonist)
COc1ccc(C2=CC(=O)C[C@H](c3ccc(OC)cc3)C2)cc1	none (no result: D2 ag-2, D2 antagonist)
COC(=O)c1cc(C(=O)OCC(=O)NNC(=O)c2cccs2)cc([N+](=O)[O-])c1	D2 PAM-2 71.0
O=C1CCNc2cc3ccccc3cc21	D2 PAM-2 55.4
Cc1cccc(C(=O)Nc2ccc(O)c3c(=O)cc(-c4ccccc4Cl)oc23)c1	D2 antagonist 30.9
CN1CCN(/C=N/c2sc3c(c2C#N)CCCCC3)CC1	none
Cc1ccc2[nH]c3c(N4CCN(Cc5ccccc5)CC4)ncnc3c2c1	D2 antagonist 39
O=C(C1CCN(CCCc2ccccc2)CC1)N(CCc1ccccc1)Cc1ccccc1	D2 antagonist 38.7
